# About 4,300 (8.3%) of roughly 52,000 compounds were called active. The list comes from a sample in which actives are over-represented; it also holds similar structures and randomly drawn compounds. Unmarked numbers belong to inactive results. Rule as the data show it: active = survival mostly below about 52% (no sharp cut-off); inactive = mostly above about 56%.
# Tested on: DeltatarO mutant
# Assay: growth inhibition of S. aureus wild type versus tarO mutant, primary screen, teichoic acid synthesis inhibitors, RN4220, OD600 (AID 463173)
# Details: OD600, 18 h, hits give low values, screened at 18.75 µg/mL (by protocol)
row,Structure (SMILES),survival
1,Cc1cccc(NC(=O)C2CCC(CNS(=O)(=O)c3ccc(Br)s3)CC2)c1 (stereo not drawn),52% (active)
2,COc1cccc(OCCSc2nc3ccccc3n2CC(=O)N2CCOCC2)c1,44% (active)
3,Cc1ccccc1C(=O)Nc1nnc(S(=O)(=O)N(C)Cc2ccccc2)s1,75%
4,COc1cc(OC)cc(C(=O)Nc2ccc(S(=O)(=O)Nc3ncccn3)cc2)c1,82%
5,Cc1ccc(C)c(N2CCN(C(=O)CCn3c(=O)c4cccn4c4cccnc43)CC2)c1,58%
6,Cc1ccc(-c2noc(CNC(=O)c3ccccc3)n2)cc1,63%
7,Cc1ccc(-c2ccc(=O)n(CC(=O)NCCc3ccc(Cl)cc3)n2)cc1,69%
8,COc1ccc(Br)c2c1-c1nc(NC(=O)c3cccc(C)c3)sc1C2,44%
9,CCOC(=O)c1c(-c2ccccc2)oc2ccc(OCc3ccc(C)cc3)cc12,30% (active)
10,CC(C)c1ccc(CNC(=O)c2ccc(N3CCCC3)c(NC(=O)NCc3ccc(F)cc3)c2)cc1,47% (active)
11,CCS(=O)(=O)c1ncc(Cl)c(C(=O)Nc2ccc(S(=O)(=O)N(C)c3ccccc3)cc2)n1,0% (active)
12,Cc1cccc(N(CC(=O)N(C)Cc2ccccc2)S(=O)(=O)c2ccccc2)c1C,47%
13,Cc1ccc(Cn2c(=O)n(CC3CCC(C(=O)N4CCOCC4)CC3)c(=O)c3sccc32)cc1 (stereo not drawn),75%
14,CCc1ccc(CNc2ccc3c(c2)ncn3C(C)(C)C)cc1,-16% (active)
15,CCc1ccccc1NC(=O)N1CCOc2ccccc21,106%
16,CCOC(=O)c1[nH]c2ccccc2c1NC(=O)c1ccc(OC)c(OC)c1,131%
17,COc1ccccc1CNS(=O)(=O)c1ccc2c(c1)CC(C)N2C(C)=O (stereo not drawn),71%
18,Cc1nn(C(=O)c2ccc(Cl)cc2)c(C)c1Sc1ccc(Cl)cc1,51% (active)
19,COc1cccc(CNC(=O)c2ccc(-c3nc(CS(=O)c4ccccc4)c(C)o3)cc2)c1 (stereo not drawn),92%
20,CCOCCOC(=O)c1ccc(NC(=O)/C=C/c2ccc(OC)c(OC)c2)cc1,137%
21,O=C(CSc1cn(CC(=O)N2CCCCCC2)c2ccccc12)Nc1ccccc1F,77%
22,O=C(Nc1ccc2oc(-c3cccc4c(Br)cccc34)nc2c1)c1ccc(Br)cc1,71%
23,Cn1nnc2c(NCc3ccccc3)ncnc21,32% (active)
24,CCCCN(C)CCNC(=O)Cn1ncc2c([nH]c3ccccc32)c1=O,8% (active)

row,Structure (SMILES),survival
1,Cn1nnc(C(O)CNCc2ccc(F)cc2)n1 (stereo not drawn),105%
2,CC(C)Oc1ccc(CNS(=O)(=O)c2csc(C(N)=O)c2)cc1,101%
3,COC(=O)c1ccc(NC(=O)C(C)N2Cc3ccccc3C2=O)cc1 (stereo not drawn),66%
4,Cc1oc(-c2ccc(C(=O)NCCCOC(C)C)cc2)nc1CS(=O)(=O)c1ccccc1,-4% (active)
5,CCC(=O)N=c1sc2ccccc2n1-c1ccccc1,71%
6,CC(C)Cn1cc(NC(=O)NCc2ccccc2)c2ccccc2c1=O,74%
7,CCCCn1c(=O)c2oc3ccccc3c2n(CC(=O)Nc2cccc(Cl)c2C)c1=O,52%
8,O=c1oc2ccccc2cc1-c1cn2cc(Cc3cc(Cl)ccc3Cl)sc2n1,52% (active)
9,Cc1ccc(NC(=O)c2ccc(=O)n(CC(=O)Nc3cccc(C)c3)n2)cc1,72%
10,CCc1ccc(NC(=O)c2oc3c(c2C)-c2[nH]ncc2CC3)cc1,48%
11,O=C(Nc1sc2c(c1C(=O)NCc1ccccc1)CCCC2)c1cc(=O)c2cc(Cl)ccc2o1,49%
12,O=C(c1ccc2c(Cl)c3c(nc2c1)CCCC3)N1CCN(c2ccccc2F)CC1,-3% (active)
13,COc1ccc(N2CCN(C(=O)CSc3nnc4c(C)cc5cc6c(cc5n34)OCCO6)CC2)cc1,86%
14,CCC1CN(S(=O)(=O)c2cc(-c3cc(C)no3)ccc2OC)c2cc(C)ccc2O1 (stereo not drawn),109%
15,CCCN(CCC)c1cc(C)nc2nc(-c3ccc(C(C)(C)C)cc3)nn12,103%
16,CC(C)NC(=O)CSc1nc2ccccc2[nH]1,60%
17,Cc1c(CCNC(=O)c2ccc(C(C)(C)C)cc2)sc2nc(-c3ccc(F)cc3)nn12,82%
18,CCOc1ccc(CC(=O)Nc2c(C(=O)c3ccc(Cl)cc3)oc3ccccc23)cc1OCC,48%
19,O=C(Nc1ccccc1C(=O)OCc1cc(=O)n2ccsc2n1)c1ccc(Cl)cc1,76%
20,COc1ccccc1CNC(=O)c1cc2c(s1)-c1ccc(Cl)cc1SC2,79%
21,COc1ccc(OC)c(NC(=O)COCc2cc(-c3ccc(F)cc3)on2)c1,93%
22,COc1ccc2c(c1)Cc1sc(NC(=O)c3ccccc3Br)nc1-2,63%
23,COC(=O)c1c(-c2ccc(Cl)cc2)noc1N1CCN(c2ccc(F)cc2)CC1,83%
24,Cc1nc(-c2ccc(S(=O)(=O)N3CCN(c4cccc(Cl)c4)CC3)cc2)co1,91%

row,Structure (SMILES),survival
1,O=C1Nc2ccccc2Oc2cc(Oc3cccc(Cl)c3)ccc21,46%
2,CCS(=O)(=O)N1CCc2cc(C(=O)Nc3ccc(OC)c(Cl)c3)ccc21,47%
3,Cc1ccc(S(=O)(=O)CCSc2nc(C)cc(C)c2C#N)cc1,53%
4,COc1ccc(CCNS(=O)(=O)c2cc(-c3onc(C)c3C)ccc2OC)cc1OC,-1% (active)
5,CCc1ccc(OCC(=O)Nc2ccc3oc(-c4ccc(OC)cc4)nc3c2)cc1,62%
6,CSc1ncc(C(=O)NCc2cccc(F)c2)c(-c2ccccc2)n1,70%
7,COc1ccc(CNC(=O)c2cc3cccc4c3n2CC(C)S4)c(OC)c1 (stereo not drawn),122%
8,Cc1cccc(N2CCN(S(=O)(=O)c3ccc4c(c3)C(C(C)C)C(=O)N4)CC2)c1C (stereo not drawn),55%
9,COc1ccc(OC)c(CNCc2c(C(=O)O)n(Cc3cccc(F)c3)c3cc(OC)ccc23)c1,-1% (active)
10,COc1cccc(CNC(=O)c2cc3c(s2)-c2ccccc2OC3)c1,42% (active)
11,O=C(CSc1nc2c([nH]c3ccccc32)c(=O)n1-c1cccc(C(F)(F)F)c1)N1CCCC1,71%
12,CCc1ccc(NC(=O)N(Cc2c[nH]c3ccccc23)C2CCCCC2)cc1,84%
13,Cc1cccc(C(c2sc3nc(-c4ccco4)nn3c2O)N2CCN(c3ccccc3)CC2)c1 (stereo not drawn),76%
14,CCN(CC)C(=O)c1sc2c(c1C)c(=O)n(-c1ccc(C)c(C)c1)c(=O)n2Cc1cc(=O)n2c(C)cccc2n1,49%
15,CCc1ccccc1NC(=O)Cn1c(=O)c2cccn2c2ccc(F)cc21,83%
16,COc1ccc(-c2onc(C)c2C)cc1S(=O)(=O)N1CCC(C)CC1,70%
17,Cc1cc(C)c(NC(=O)CSc2nc(=O)n(Cc3cccnc3)c3c2CCC3)c(C)c1,104%
18,COc1ccc(Cl)cc1NC(=O)CCn1c(=O)oc2ccccc21,40% (active)
19,CNC(=O)c1c[nH]c2ccc(S(=O)(=O)Nc3cccc(Cl)c3C)cc2c1=O,91%
20,COc1cc(-c2nc3n(n2)C(c2ccc(F)cc2)C(C(N)=O)=C(C)N3)cc(OC)c1OC (stereo not drawn),91%
21,O=C(c1cccs1)N1CCCC(c2nc3c(nnn3Cc3ccc(F)cc3)c(=O)[nH]2)C1 (stereo not drawn),101%
22,OCCN(Cc1ccccc1)Cc1ccccc1O,102%
23,Cc1ccc(C)c(N2CCN(S(=O)(=O)c3ccc4c(c3)CC(=O)N4C)CC2)c1,125%
24,CN=CC1=C(O)C(C(=O)OC)C(C)(C)CC1=O (stereo not drawn),74%

row,Structure (SMILES),survival
1,Cc1ccc(C)c(N2CCN(C(=O)c3ccc(NC(=O)c4nsc5ccccc45)cc3)CC2)c1,67%
2,CC(C)(C)C(=O)OCc1cc(=O)n2nc(C3CCCCC3)sc2n1,80%
3,Cc1cccc(NC(=O)c2ccc(F)c(S(=O)(=O)N3CCC4(CC3)OCCO4)c2)c1,72%
4,COc1cc2c(C(=O)Nc3cc(OC)c(OC)c(OC)c3)cn(C)c(=O)c2cc1OC,63%
5,Cc1ccc2onc(CC(=O)N3CCN(c4cccc(Cl)c4)CC3)c2c1,83%
6,Cc1ccc2nc(-c3cccc(NC(=O)c4cccc5ccccc45)c3)oc2c1,50%
7,COCCCNC(=O)c1ccc(Cn2c(=O)c3ccccc3n(Cc3ccc(Cl)cc3)c2=O)cc1,89%
8,Cc1cccc(CNC(=O)CCCN2C(=O)CCn3nc(-c4cn(C)c5ccccc45)cc32)c1,-5% (active)
9,O=C(Nc1cccc(NC(=O)c2ccccc2F)c1)c1ccccc1,77%
10,CCOC(=O)c1ccc(Nc2c(-c3ccc(O)cc3)nc3nc[nH]n23)cc1,91%
11,COc1ccc(-c2nc(SCC(=O)NCCc3ccc(OC)c(OC)c3)n[nH]2)cc1,88%
12,COc1ccc(CSC(=N)N)cc1Cl,97%
13,O=C(NC1CCCCCC1)c1ccc2c(c1)sc1nc(-c3ccccc3)cn12,55%
14,CCOc1ccc(C(=O)Nc2ccc(C(=O)OCc3cc(=O)n4c(C)csc4n3)cc2)cc1,88%
15,O=c1c2oc3ccccc3c2n(Cc2ccccc2)c(=O)n1Cc1ccco1,95%
16,Cc1ccccc1Nc1c(-c2c(F)cccc2Cl)nc2ccc(Br)cn12,69%
17,CCOC(=O)c1cccc(NC(=O)c2cc3ccccn3n2)c1,124%
18,CCc1ccc(NC(=O)Cn2c(=O)n(CCCCC(=O)NCc3ccc4c(c3)OCO4)c(=O)c3ccccc32)cc1,87%
19,CCCCN(CCCNC(=O)CN1N=C(c2ccccc2)CCC1=O)c1ccccc1,88%
20,CCc1c(C)sc2c1CCN(C(=O)Nc1ccc(F)c(Cl)c1)C2c1ccc(F)cc1 (stereo not drawn),46% (active)
21,CCN(C(=O)c1sc2cc(OC)ccc2c1Cl)c1ccccc1,0% (active)
